Measured values taken from PubChem BioAssay (NCATS).
Results filed as inconclusive are left out. A call without a number means that no potency is given here. Active and inactive are the calls of the source. Calls come from the whole dose curve; as a rule, active = well fitted inhibition curve with a large enough effect; inconclusive = small, poorly fitted or top-dose-only effect, or effect the other way; inactive = flat fitted curve, though single readings scatter.

Target: ATP-dependent 6-phosphofructokinase (Trypanosoma brucei brucei) (UniProt O15648)
Sequence (O15648 whole entry, looked up): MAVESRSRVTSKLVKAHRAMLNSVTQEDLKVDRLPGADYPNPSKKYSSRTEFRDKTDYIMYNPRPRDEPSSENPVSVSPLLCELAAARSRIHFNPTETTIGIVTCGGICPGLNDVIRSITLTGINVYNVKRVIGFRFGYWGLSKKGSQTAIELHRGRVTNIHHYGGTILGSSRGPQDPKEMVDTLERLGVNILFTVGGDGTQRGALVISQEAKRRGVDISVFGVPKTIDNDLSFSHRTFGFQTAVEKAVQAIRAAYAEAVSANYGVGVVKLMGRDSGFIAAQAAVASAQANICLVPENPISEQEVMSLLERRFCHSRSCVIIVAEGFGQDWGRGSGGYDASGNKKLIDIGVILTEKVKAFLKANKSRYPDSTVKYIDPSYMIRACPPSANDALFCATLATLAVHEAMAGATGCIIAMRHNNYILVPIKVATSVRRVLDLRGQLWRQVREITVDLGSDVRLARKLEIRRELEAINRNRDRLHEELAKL
Assay: qHTS Assay to Find Inhibitors of T. brucei phosphofructokinase: hit validation (AID 492961);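 note: luminescence reports ADP formed as PFK phosphorylates fructose-6-phosphate with ATP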
Conditions: T. brucei PFK, ADP-Glo luminescence; series mostly up to 51.4 µM
Method in brief: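 Measures ADP output of PFK (1.25 nM) at 0.1 mM ATP, 0.5 mM F6P, pH 8.0 TEA buffer with 5 mM MgCl2. No-enzyme wells define full inhibition; uninhibited enzyme wells define zero.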

Row | SMILES | Potency
1 | COC(=O)c1ccccc1O | inactive
2 | CCOC(=O)Cc1ccc(-c2ccccc2)cc1 | inactive
3 | CCC(C)[C@@H](N)C(=O)O (stereo partly specified) | inactive
4 | COC1=C(OC)C(=O)C(C/C=C(\C)CC/C=C(\C)CC/C=C(\C)CC/C=C(\C)CC/C=C(\C)CC/C=C(\C)CC/C=C(\C)CC/C=C(\C)CC/C=C(\C)CCC=C(C)C)=C(C)C1=O | inactive
5 | CNC(=O)c1c(I)c(C(=O)NCC(=O)Nc2c(I)c(C(=O)O)c(I)c(C(=O)NCCO)c2I)c(I)c(N(C)C(C)=O)c1I | inactive
6 | OC1OC[C@@H](O)[C@H](O)[C@@H]1O (stereo partly specified) | inactive
7 | CC(C)CCCCCCc1ccc(O)cc1 | inactive
8 | OC/C=C/c1ccccc1 | inactive
9 | FC(F)(F)COCC(F)(F)F | inactive
10 | O=C(/C=C/c1cccc(F)c1)NC1CC1 | inactive
11 | CC12CCC(C[N+](C)(CCC[N+](C)(C)C)C1)C2(C)C (stereo unspecified) | inactive
12 | CNC(=O)OCc1cccc(COC(=O)NC)n1 | inactive
13 | O=C(O)c1cc(N=Nc2ccc(O)c(C(=O)O)c2)ccc1O | inactive
14 | CC/C=C\C/C=C\C/C=C\C/C=C\C/C=C\C/C=C\CCC(=O)O | inactive
15 | Cc1cccc(C)c1NC(=O)NC1=CCCN1C | inactive
16 | FCOC(C(F)(F)F)C(F)(F)F | inactive
17 | OCc1ccccc1 | inactive
18 | CC12CCC(C1)C(C)(C)C2=O (stereo unspecified) | inactive

Row | SMILES | Potency
19 | CCN(CC)CCC(=O)N1c2ccccc2Sc2ccc(C(F)(F)F)cc21 | inactive
20 | C=CCCCCCCCCC(=O)OC | inactive
21 | CC(C)[C@@H](N)C(=O)O | inactive
22 | C=CC[N+]1([C@H]2C[C@H]3[C@@H]4CC[C@H]5C[C@H](O)[C@@H](N6CCOCC6)C[C@]5(C)[C@H]4CC[C@]3(C)[C@H]2OC(C)=O)CCCC1 | inactive
23 | FC(F)(F)C(F)(F)C(F)(F)C(F)(F)C(F)(F)F | inactive
24 | CCCCCCCCCCCC(=O)N(CCO)CCO | inactive
25 | CCN(CC)C(=S)S | inactive
26 | CC(=O)Nc1ccc(OC(C)=O)cc1 | inactive
27 | C[N+]1(C)[C@@H]2CC(OC(=O)C(O)(c3cccs3)c3cccs3)C[C@H]1[C@@H]1O[C@@H]12 (stereo partly specified) | inactive
28 | CSc1nc2cc(Oc3cccc(Cl)c3Cl)c(Cl)cc2[nH]1 | inactive
29 | CCCCCCCCCC(=O)NO | inactive
30 | CN(C)CCOc1ccc(/C(=C(/CCCl)c2ccccc2)c2ccccc2)cc1 | inactive
31 | S=C1SCN(Cc2ccccc2)CN1Cc1ccccc1 | inactive
32 | CC(=O)Oc1cccc(C(=O)O)c1OC(C)=O | inactive
33 | NC(N)=O | inactive
34 | O=C(O)/C=C/C(=O)Nc1ccc(S(=O)(=O)Nc2nccs2)cc1 | inactive
35 | CC(C)CCCC(C)NC(C)C (stereo unspecified) | inactive
36 | CC1CC(OC(=O)C(O)c2ccccc2)CC(C)(C)C1 (stereo unspecified) | inactive
